# Source: PubChem BioAssay (National Center for Advancing Translational Sciences (NCATS))
# Rows were chosen to be rich in hits. Some 18% of all compounds tested hit in one or more screens of this group.
# LDHA inh: qHTS assay for inhibitors of human lactate dehydrogenase; actives 0.15% (n = 480,000); AID 1347041, 2019; purified LDHA, NADH/diaphorase-resazurin fluorescence; hits give low values; activity change, % (values are at about 110 or 230 µM); L-lactate dehydrogenase A chain (Homo sapiens), P00338; in the data active = activity change below about -30%; inconclusive = mostly about -25% to -30%;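 note: plate controls were DMSO wells for no effect and wells without enzyme for full effect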
#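 Remaining NADH was detected by diaphorase (0.133 mg/mL) converting 37 µM resazurin to fluorescent resorufin, read at 0 and 20 minutes. The preceding 5-minute room-temperature reaction used 2 nM LDHA, 0.2 mM sodium pyruvate and 0.06 mM NADH at pH 7.4.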
# DT40 TDP1 no CPT: qHTS for Inhibitors of human tyrosyl-DNA phosphodiesterase 1 (TDP1): qHTS in cells in absence of CPT. actives 15% (n = 420,000). DT40 Tdp1-/- hTDP1 cells, no CPT, ATP luminescence, 48 h. AID 686978, 2013. Potency, µM (top dose mostly 46.2 µM), for inactives: at the top dose activity change, negative = growth inhibition, most hits filed as inhibitors; note: potency is the fitted concentration of half-maximal effect; nearly all actives have a fitted effect of over 55% in size
#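 Growth of hTDP1-complemented DT40 Tdp1-knockout cells is measured by ATP luminescence after at least 48 hr compound exposure at 37 °C, with DMSO substituting for the 20 nM CPT used in the parallel screen.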
# TDP1 cell CPT: qHTS for Inhibitors of human tyrosyl-DNA phosphodiesterase 1 (TDP1): qHTS in cells in presence of CPT; Potency, µM (series often up to 46.2 µM), for the others: at the top dose activity change, negative = growth inhibition, most hits filed as inhibitors; actives 12% (n = 420,000); AID 686979, 2013; chicken DT40 Tdp1-/-;hTDP1 cells + 20 nM CPT, ATP luminescence, 48 h; note: potency is the fitted concentration of half-maximal effect; nearly all actives have a fitted effect of over 55% in size
#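 Cell growth measured by CellTiter-Glo luminescence after a minimum 48 h, 37 C compound exposure with 20 nM CPT in Tdp1-knockout DT40 cells stably expressing hTDP1, seeded 400/well; qHTS titration format.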
# IL1B secr inh: qHTS for Inhibitors of Inflammasome Signaling: IL-1-beta AlphaLISA Primary Screen; THP-1 LPS/ATP IL-1B secretion, AlphaLISA, 16 h; hits give low values; activity change, % at 57.5 µM; actives 4.7% (n = 360,000); in the data active = activity change below about -50%; inconclusive = mostly about -30% to -49%
#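 THP-1 cells pretreated 1 hr with compounds (up to 57.5 uM final), then stimulated with LPS (250 ng/mL final) plus ATP (1.25 mM final); secreted IL-1B measured by AlphaLISA after 16 hr, decreased signal indicating inhibition.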
# RORg inh: qHTS for inhibitors of ROR gamma transcriptional activity; actives 5.4% (n = 310,000); Potency, µM (titrated, usually from 53.6 µM), without a hit: at the top dose activity change, negative = inhibition, usual class: inhibitors; Drosophila S2 Gal4-RORgamma UAS-luciferase reporter, 20 h; note: potency is the fitted concentration of half-maximal effect; nearly all actives have a fitted effect of over 60% in size
# Target sequence (P51450 whole entry, looked up, the tested form may be a part): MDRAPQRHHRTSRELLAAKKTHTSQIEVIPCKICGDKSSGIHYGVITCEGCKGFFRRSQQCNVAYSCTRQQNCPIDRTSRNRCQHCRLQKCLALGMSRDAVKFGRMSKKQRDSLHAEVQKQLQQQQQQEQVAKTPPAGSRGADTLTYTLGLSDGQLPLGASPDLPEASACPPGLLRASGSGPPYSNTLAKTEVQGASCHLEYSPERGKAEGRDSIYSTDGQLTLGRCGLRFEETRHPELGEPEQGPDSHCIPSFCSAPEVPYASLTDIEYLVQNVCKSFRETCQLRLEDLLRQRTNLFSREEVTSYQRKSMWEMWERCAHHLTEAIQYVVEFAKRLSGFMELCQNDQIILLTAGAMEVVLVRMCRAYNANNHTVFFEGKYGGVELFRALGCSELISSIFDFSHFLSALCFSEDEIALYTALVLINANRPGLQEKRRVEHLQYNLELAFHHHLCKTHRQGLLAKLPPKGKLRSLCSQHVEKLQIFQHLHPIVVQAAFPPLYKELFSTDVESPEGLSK
#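 Stably transfected Drosophila Schneider cells are the test system, with ROR gamma fused to Gal4 and luciferase under UAS control; luminescence is read after 20 hr of 700 uM copper sulfate induction at ambient temperature.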
# Gal4-VP16 FLuc: VP16 counterscreen qHTS for inhibitors of ROR gamma transcriptional activity; Drosophila S2 Gal4-VP16 UAS-luciferase, luminescence, 20 h; Potency, µM (series often up to 53.6 µM), for inactives: at the top dose activity, negative = inhibition, most hits filed as inhibitors; actives 3.5% (n = 310,000);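 note: Gal4-VP16 expression switched on by copper sulfate through the metallothionein promoter; potency is the fitted concentration of half-maximal effect; nearly all actives have a fitted effect of over 50% in size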
# * = called active by the depositor; i = inactive; ? = inconclusive; . = no result shown; [ ] = dose if it differs, or a comment. Unless noted, calls come from the whole dose curve; as a rule, active = well fitted curve in the direction sought with a large enough effect; inconclusive = small, poorly fitted or top-dose-only effect, or another doubt; inactive = no such curve, though single readings can be large; an effect the other way counts as inactive or inconclusive. Unless noted, % is set by controls: 0 for no effect and ±100 for the full control effect.
SMILES,LDHA inh,DT40 TDP1 no CPT,TDP1 cell CPT,IL1B secr inh,RORg inh,Gal4-VP16 FLuc
CC(C)Cn1c(-c2cccs2)nc2ccccc21,-7,?,16µM*,-12,-27%,?
CC(=O)c1ccc(-c2ccc(C(=O)Nc3nc(-c4ccccn4)cs3)o2)cc1,0,3.7µM*,2.9µM*,161,.,.
CCOc1ccc(-n2nnnc2SCC(=O)NNC(=O)c2ccco2)cc1,-4,?,16µM*,19,19%,1%
CC(C)[C@@H](C(=O)Nc1ccc(N(C)C)cc1)n1nnc2ccccc2c1=O,4,.,.,.,.,.
CCOC(=O)c1ccc(NC(=O)c2nc[nH]c2C(=O)NC[C@@H](C)O)cc1,-1,-22%,6%,-18,.,.
O=C(Cn1cnc2sc(-c3ccccc3)cc2c1=O)NCc1ccccc1,-22,5.2µM*,3.7µM*,41,0%,1%
COc1ccc(Cl)cc1NC(=O)c1cc2c(s1)-c1ccccc1S(=O)(=O)C2,-6,.,.,.,.,.
COc1ccc(NC(C)=O)cc1S(=O)(=O)Nc1cccc(S(=O)(=O)NC2=NCCC2)c1,-2,21%,0%,13,.,.
COc1ccc(CN2CCCC(C(=O)Nc3cccc(-n4cccn4)c3)C2)cc1 (stereo unspecified),-3,?,?,?,-8%,-3%
CCc1ccc(-c2cc(C)no2)cc1S(=O)(=O)N1CCN(c2ccccc2)CC1,0,?,16µM*,0,-2%,-6%
CCCC(=O)Nc1ccc2nc(SCC(=O)Nc3ccc(N4CCOCC4)c(Cl)c3)sc2c1,-9,16µM*,-82%,-50*,42%,-10%
CCn1c(C)c(/C=N/Nc2nc3ccccc3s2)c2ccccc21,1,18µM*,18µM*,?,5µM*,?
Oc1ccc(CCNc2c3ccccc3nc3ccccc23)cc1O,13,1.5µM*,1.2µM*,-99*,-30%,-9%
Cc1cc(N2CCN(C(=O)c3ccco3)CC2)n2nc(-c3cccc(Cl)c3)cc2n1,0,?,23µM*,-66*,?,?
Cc1oc(-c2ccc(OC(C)C)cc2)nc1Cn1nnc(C(=O)NCc2ccc(Cl)cc2)c1N,8,.,.,.,.,.
COc1ccccc1NC(=O)c1cc(=O)c2ccc(C)cc2o1,-3,.,.,.,.,.
CCOC(=O)NC(C(=O)OCC)(c1ccc(F)cc1)C(F)(F)F (stereo unspecified),3,.,.,.,.,.
O=C(NC1CCCCC1)C1CCCN(C(=O)c2ccc3cc[nH]c3c2)C1 (stereo unspecified),7,.,.,.,.,.
O=C(C1CCN(Cc2ccccc2)CC1)N1CCN(C/C=C/c2ccccc2)CC1,?,23µM*,?,?,5%,9%
CCc1ccc(Nc2n[n+](-c3ccccc3)c(-c3ccc(OC)c(Br)c3)s2)cc1,-3,?,16µM*,?,27%,1%
Cc1ccccc1CN1C(=O)C2(OCCCO2)c2ccccc21,0,?,11µM*,-8,28%,3%
COc1ccc(C(=O)c2cc(OC)c(OC)c(OC)c2)cc1OC,-3,2.6µM*,4.6µM*,43,.,.
COc1ccc(N2C(=S)N=C(Nc3ccccc3)C23CCCCC3)cc1,-1,-14%,?,16,?,-5%
Cc1ccc2c(c1)SC(C(=O)O)C2 (stereo unspecified),2,.,.,.,.,.
Cc1ccc(S(=O)(=O)c2cc3c(=O)n4ccccc4nc3n(C3CCCCC3)c2=N)cc1,-7,21µM*,?,i,2%,-11%
SMILES,LDHA inh,DT40 TDP1 no CPT,TDP1 cell CPT,IL1B secr inh,RORg inh,Gal4-VP16 FLuc
C=CCn1c(SCC(=O)c2ccc(O)c(O)c2)nnc1-c1cccc(Cl)c1,24,15µM*,15µM*,-6,.,.
CCCc1nc2ccc([N+](=O)[O-])cc2[nH]1,-17,-21%,-6%,31,13%,11%
COc1ccc(C2CC(=O)Nc3ccsc32)cc1 (stereo unspecified),-7,.,.,.,.,.
CCN1CCN(C(=S)NCCc2ccccc2)CC1,?,7%,6%,-1,4%,22%
CCOC(=O)C1=C(C)NC2=C(C(=O)CCC2)C1c1cn(Cc2ccc(Cl)cc2Cl)nc1-c1ccccc1 (stereo unspecified),2,21µM*,16µM*,?,20%,-13%
O=C(c1ccc(OCc2cn3ccccc3n2)cc1)N1CCN(c2ccccn2)CC1,-12,.,.,.,.,.
C#C[C@]1(O)CC[C@H]2[C@@H]3CCc4cc(OC5CCCC5)ccc4[C@H]3CC[C@@]21C,0,8.2µM*,13µM*,0,-10%[10 µM],-12%
Cc1ccc2oc(C(=O)N(Cc3ccc(Cl)cc3)C3CCS(=O)(=O)C3)cc(=O)c2c1 (stereo unspecified),-4,.,.,.,.,.
Cc1csc(NC(=O)c2ccc3nc[nH]c3c2)n1,-3,23µM*,?,-12,?,?
CC1CCN(C(=O)c2ccc3c(c2)N(Cc2ccccc2F)C(=O)c2ccccc2S3(=O)=O)CC1,-1,?,?,.,.,.
O=C(NCCc1ccccc1)C1=COCCO1,-5,-1%,-15%,13,.,.
N#C/C(=C(/O)COC(=O)COc1cccc(Br)c1)c1nc2ccccc2[nH]1,2,-12%,?,131,-11%,13µM*
Cc1ccc(-c2cc(C(F)(F)F)nc(SCC(=O)c3cccc([N+](=O)[O-])c3)n2)cc1,-9,?,?,-53*,-2%,-4%
Cn1c(COc2ccccc2Cl)nnc1SC1CCCCCC1=O (stereo unspecified),-7,.,.,.,.,.
CCN(c1ccccc1)S(=O)(=O)c1ccc(C(=O)Nc2nc3ccccc3[nH]2)cc1,9,.,.,.,.,.
Cc1cc(Nc2sc(C(=O)c3ccc(F)cc3)c(N)c2C(=O)Nc2ccc(F)cc2)ccc1Cl,2,3.7µM*,12µM*,.,.,.
O=C(O)CCn1c(SCc2cccc3ccccc23)nc2ccccc21,-4,-20%,-8%,27,40%,22%
Cc1ccc(S(=O)(=O)n2cccc2/C=C/[N+](=O)[O-])cc1,4,2.9µM*,2.9µM*,?,.,.
Cc1cccc(N(CC(=O)Nc2c(C)cccc2C)S(C)(=O)=O)c1C,-1,.,.,.,.,.
CCC(=O)Nc1ccc(-c2nc3cc(Cl)ccc3o2)cc1,-6,.,.,.,.,.
O=C(Cn1cnc(S(=O)(=O)N2CCc3ccccc32)c1)NC1CCCCCC1,-15,.,.,.,.,.
